Compound activity from PubChem BioAssay.
Rows were chosen to be rich in hits. Some 2.3% of all compounds tested hit in one or more screens of this group.
Nrf2 activator: activators of Nrf2 (ARE) signaling; Potency, µM (titrated, usually from 46.1 µM), usual class: activators; AID 624171; AREc32 ARE-luciferase reporter (MCF7-derived line), luminescence, 24 h; hit rate 0.31% among 410,000; also: nearly all actives have a fitted effect of over 65% in size
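For detection, Steady-Glo was added and plates sat 30 min at RT; before that, AREc32_Fluc cells grown overnight in OPTI-MEM/5% FBS had been treated with 23 nL compound for 24 hr at 37 deg C.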
Giardia killer: kills Giardia lamblia. Giardia lamblia trophozoite viability. activity change, % at 7.66 µM, hits read low. hit rate 0.15% among 340,000. AID 540267; in the data active = activity change below about -80%; inconclusive = between about -30% and that limit;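 also: parasites exposed to compound for two days anaerobically before the ATP read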
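Media and compound were dispensed first, then trophozoites at 100 cells/well; plates sat 48 hrs at 37 deg C without oxygen before ATP luminescence reagent was added and read after 15-30 min at room temperature.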
Nrf2 block: Nrf2 pathway inhibition; Potency, µM (top dose mostly 46 µM), most hits filed as inhibitors; hit rate 2.1% among 360,000; A549 ARE-Fluc reporter, luciferase luminescence, 18-24 h; AID 504444; also: nearly all actives have a fitted effect of over 60% in size
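Cells were seeded and rested 2 h, then exposed to compounds for 18-24 h. CellTiter-Fluor was read first as a viability measure. BugLite was added 15 min before the final luminescent read of ARE-luciferase activity in A549 cells.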
A549 viability: kills or reduces viability of A549 cells in Nrf2 counter-screen. hit rate 0.16% among 390,000. AID 504648. Potency, µM (titrated, usually from 46 µM), most hits filed as inhibitors. A549 ARE-Fluc cells, CellTiter-Fluor viability, 18-24 h
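Cytotoxicity counterscreen: CellTiter-Fluor fluorescence was measured in A549 ARE_Fluc cells after 18-24 h of compound exposure in a concentration series. The subsequent BugLite luminescent read reports ARE-luciferase activity.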
Anesthetic bind: binds horse apoferritin like a general anesthetic | Potency, µM (highest dose often 77.5 µM), actives largely listed as inhibitors | hit rate 0.074% among 350,000 | apoferritin/1-aminoanthracene competitive binding, fluorescence | AID 485281; also: nearly all actives have a fitted effect of over 20% in size
Target sequence (P02791 2-175 limits assumed): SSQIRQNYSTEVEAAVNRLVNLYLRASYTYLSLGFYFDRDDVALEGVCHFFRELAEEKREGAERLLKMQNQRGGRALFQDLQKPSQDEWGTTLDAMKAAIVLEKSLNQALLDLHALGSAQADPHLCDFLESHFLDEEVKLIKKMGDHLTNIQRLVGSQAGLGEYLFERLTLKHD
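Read-out: endpoint 1-AMA fluorescence, excitation 380 nm and emission 535 nm, after compounds sit 10 min at room temperature with 10 uM horse-spleen apoferritin in 50% saturated 1-AMA/PBS. Values come from four-parameter Hill fits.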
IDH1 R132H inh: inhibitors of human mutant IDH1 R132H | hit rate 0.093% among 390,000 | Potency, µM (doses to about 76.6 µM), actives largely listed as inhibitors | O75874 | IDH1-R132H enzyme, NADPH consumption, diaphorase/resazurin fluorescence; also: nearly all actives have a fitted effect of over 65% in size
Target sequence (O75874 whole entry R132H, stated change not applied): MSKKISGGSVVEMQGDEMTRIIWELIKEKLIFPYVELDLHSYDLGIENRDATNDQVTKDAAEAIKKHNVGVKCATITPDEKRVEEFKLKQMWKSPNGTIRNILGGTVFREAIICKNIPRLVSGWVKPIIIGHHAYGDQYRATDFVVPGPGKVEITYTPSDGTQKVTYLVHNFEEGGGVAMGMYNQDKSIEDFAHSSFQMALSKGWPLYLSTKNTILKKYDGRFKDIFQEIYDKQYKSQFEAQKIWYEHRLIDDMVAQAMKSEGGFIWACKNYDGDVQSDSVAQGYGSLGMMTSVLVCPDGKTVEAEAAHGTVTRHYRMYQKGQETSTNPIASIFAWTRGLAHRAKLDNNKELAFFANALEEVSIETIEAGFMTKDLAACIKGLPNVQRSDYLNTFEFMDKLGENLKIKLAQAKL
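IDH1-R132H (0.5 ug/mL dispensed) in pH 7.5 Tris buffer was preincubated 30 min with compound, then given a substrate mix of 0.016 mM NADPH and 2 mM alpha-KG for 80 min at room temperature; remaining NADPH was read by diaphorase/resazurin fluorescence.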
Each line names hits and unclear results; the compound was inactive in the other large screens. Unless noted, calls follow the shape of the dose curve; as a rule, active = well fitted curve in the direction sought with a large enough effect; inconclusive = small, poorly fitted or top-dose-only effect, or another doubt; inactive = no such curve, though single readings can be large; an effect the other way counts as inactive or inconclusive.

O=C1NCCN1C(=O)C12CC3CC(CC(C3)C1)C2	Anesthetic bind 14.1µM
CCCS(=O)(=O)N1CCN(c2cc3c(cc2[N+](=O)[O-])n(C)c(=O)n3C)CC1	Nrf2 block 11.6µM
COc1c(N2CCN(C(=S)NCc3ccccc3)C(C)C2)c(F)cc2c(=O)c(C(=O)O)cn(C3CC3)c12 (configuration not stated)	Nrf2 block 23µM, A549 viability inconclusive
Cc1ccc(C(=O)NNC(=S)NC(=O)c2ccccc2)cc1	Nrf2 block 16µM, A549 viability inconclusive (no result: Anesthetic bind)
Oc1ccccc1C1C=C(c2ccc3c(c2)OCO3)NC(c2cccc(Cl)c2)N1 (configuration not stated)	none (no result: Nrf2 activator, Anesthetic bind, IDH1 R132H inh)
COc1ccc(NC(=O)c2c(NC(=O)c3ccncc3)sc3c2CCC(C(C)(C)C)C3)cc1 (configuration not stated)	Nrf2 block 18.4µM (no result: Giardia killer)
O=C(NCCC1CCCCN1S(=O)(=O)c1ccc(F)cc1)C(=O)NCc1ccncc1 (configuration not stated)	Nrf2 block 12µM (no result: Anesthetic bind)
CCCOc1ccc(C2C(C(=O)c3cc4ccccc4o3)=C(O)C(=O)N2c2cc(C)on2)cc1OC (configuration not stated)	Nrf2 block inconclusive
COCCCNC(=O)CCn1c(=O)c2ccccc2n(CC(=O)Nc2c(C)cc(C)cc2C)c1=O	none (no result: Giardia killer)
Cc1nn(C(C)(C)C)c(OC(=O)C2CCCC2)c1S(=O)(=O)c1ccccc1	Nrf2 block inconclusive
Cc1ccc(O)c(NC(=O)c2cc(-c3ccccc3)on2)c1	none
CC12CCC(O)CC1=CCC1C2CCC2(C)C(c3ccn[nH]3)CCC12 (configuration not stated)	Nrf2 block 21µM (no result: Anesthetic bind)
COc1ccccc1C(c1c(N)n(C)c(=O)n(C)c1=O)C(C)[N+](=O)[O-] (configuration not stated)	Nrf2 activator inconclusive, Nrf2 block inconclusive
Cc1nn(CCCC(=O)Nc2cc(Oc3ccccc3)cc([N+](=O)[O-])c2)c(C)c1[N+](=O)[O-]	Nrf2 block inconclusive
Cc1ccc(C)c(OCC(=O)Nc2ccncc2)c1	Nrf2 block 5.2µM
Cc1cccc(Cn2c(=O)n(CCCC(=O)NCc3ccccc3Cl)c(=O)c3ccccc32)c1	Nrf2 block 10µM (no result: Giardia killer)
C#CC[N+](C)(C)CC#Cc1ccc(Cl)cc1	Giardia killer inconclusive
CCOc1cc(/C=C2\SC(=S)N(N3CCOCC3)C2=O)ccc1O	none
COc1cccc(N2C(=O)C(CC(=O)Nc3cccc(F)c3)N(C(C)C)C2=O)c1 (configuration not stated)	Nrf2 block inconclusive (no result: Giardia killer)
COc1cccc(CNc2ccc(F)c(Cl)c2)c1	Anesthetic bind 8.9µM
COc1ccc(-c2onc(C)c2C)cc1S(=O)(=O)NC1CCC(C)CC1 (configuration not stated)	Nrf2 block 21µM (no result: Giardia killer)
Cc1nn(Cc2ccc(Cl)c(Cl)c2)c(C)c1NC(=O)c1cc(-c2ccc3c(c2)OCO3)on1	Nrf2 block 12µM, A549 viability inconclusive
Cn1c(=O)c2c(nc(CN3CCN(c4ccccc4)CC3)n2CCCc2ccccc2)n(C)c1=O	none (no result: Anesthetic bind)
Cc1ccc(Cc2c(C)nc3c(-c4ccccc4)c(C)[nH]n3c2=O)cc1	none (no result: Giardia killer)
CC(Oc1ccc(F)cc1)C(=O)Nc1nc(-c2ccccn2)cs1 (configuration not stated)	Nrf2 block 21µM, A549 viability inconclusive (no result: Anesthetic bind)
CC(=O)c1ccccc1Oc1cc(NN2CCCCC2)c([N+](=O)[O-])cc1[N+](=O)[O-]	Nrf2 block 26µM, Anesthetic bind inconclusive
CCOC(=O)Cn1c(=NC(=O)C2COc3ccccc3O2)sc2cc(S(N)(=O)=O)ccc21 (configuration not stated)	none
CSc1cc2c(s1)c1cnn(Cc3cccc(O)c3)c(=O)c1n2C	Nrf2 block inconclusive (no result: Nrf2 activator, Giardia killer, Anesthetic bind, IDH1 R132H inh)
Cc1ccc(S(=O)(=O)N(C)C)cc1NC(=O)c1cncc(Br)c1	Nrf2 block 11.6µM
CN(C)c1ccc(C(C(=O)NCC2CCCO2)N(C(=O)c2snc(C(N)=O)c2N)c2ccccc2)cc1 (configuration not stated)	none
COc1ccc(NC(=S)NC(=O)c2ccccc2)cn1	Nrf2 block inconclusive
CS(=O)(=O)c1ccc(C(=O)OCC(=O)N2CCCC2)cc1[N+](=O)[O-]	none (no result: Nrf2 activator, Anesthetic bind, IDH1 R132H inh)
Cc1ccc(S(=O)(=O)N2CCN(c3nc(-c4cccs4)nc4ccccc34)CC2)c(C)c1	none (no result: Nrf2 activator, Anesthetic bind, IDH1 R132H inh)
O=C(Nc1ccc2c(c1)OCO2)N1CCN(c2cccc(C(F)(F)F)c2)CC1	Nrf2 block 23µM
COc1ccc(CNC(=O)c2c(C)oc3c2C(=O)c2ccccc2C3=O)cc1	Giardia killer inconclusive, Nrf2 block 4.1µM, A549 viability 4.6µM
O=Cc1cc2cc3c(cc2nc1Cl)OCCO3	none
O=c1[nH]c2ccc(S(=O)(=O)N3CCN(S(=O)(=O)c4ccc5c(c4)OCCO5)CC3)cc2[nH]c1=O	none (no result: Nrf2 activator, Giardia killer, Anesthetic bind, IDH1 R132H inh)
CC(=O)Nc1ccc(C(=O)NC2CCCC2)cc1	none
CCc1cccc(CC)c1NC(=O)CN(C)S(=O)(=O)c1ccc2c(c1)n(C)c(=O)c(=O)n2C	none (no result: Giardia killer)
COC(=O)c1c(C)[nH]c(C(=O)/C=C/c2ccc(C)cc2)c1C	Nrf2 block 2.6µM
Cc1cc(Cl)ccc1OCC(=O)Nc1ccncc1	Nrf2 block 23µM
Cc1ccc(NS(=O)(=O)c2cc(C(=O)NCCSc3ccc(C)cc3)ccc2C)cc1	Nrf2 block 23µM
Cc1c(C)c2ccc(OCC(=O)Nc3ccccn3)c(C)c2oc1=O	Giardia killer -98, Nrf2 block inconclusive
COc1cc(C(=O)Nc2ccc(OCc3cc(=O)n4cccc(C)c4n3)cc2)cc(OC)c1OC	Anesthetic bind inconclusive (no result: Giardia killer, Nrf2 block)
Clc1cccc(CSc2nncn3c2cc2sccc23)c1	Nrf2 block inconclusive (no result: Giardia killer)
